These results are taken from PubChem BioAssay AID1445 (SRMLSC, 2008).

Where “and” joins values, the source holds several entries; their conditions need not be identical. Equal values may be shown once. About 910 (0.41%) of roughly 220,000 compounds were called active. The sample holds actives, similar compounds and a random draw of the others, so the mix is not that of the screen.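 The calls were made as follows: active = primary inhibition above the hit cutoff, then over 50% inhibition at one or more dose response concentrations (cut at about 23% in these data, passing the limit was not always enough); inconclusive = conflicting primary data, or primary hits not chosen for dose response; inactive = low primary inhibition, or under 50% at every dose.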 Entries with a potency or affinity are not part of this list.

The target in the experiment is Aminopeptidase N (Plasmodium falciparum (isolate 3D7)) (UniProt O96935). Kind of experiment: P. falciparum M1AAP inhibitors, biochemical, fluorogenic H-Leu-NHMec substrate, 1536-well (AID 1445).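 Also: plate controls were DMSO full reaction for no effect and no enzyme background for full effect.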 The note with it: recombinant M1AAP, H-Leu-NHMec fluorogenic kinetic assay; at 30 µM, stronger effect = higher value unless noted.
Chain of Aminopeptidase N (Plasmodium falciparum (isolate 3D7)) (O96935 whole entry, looked up): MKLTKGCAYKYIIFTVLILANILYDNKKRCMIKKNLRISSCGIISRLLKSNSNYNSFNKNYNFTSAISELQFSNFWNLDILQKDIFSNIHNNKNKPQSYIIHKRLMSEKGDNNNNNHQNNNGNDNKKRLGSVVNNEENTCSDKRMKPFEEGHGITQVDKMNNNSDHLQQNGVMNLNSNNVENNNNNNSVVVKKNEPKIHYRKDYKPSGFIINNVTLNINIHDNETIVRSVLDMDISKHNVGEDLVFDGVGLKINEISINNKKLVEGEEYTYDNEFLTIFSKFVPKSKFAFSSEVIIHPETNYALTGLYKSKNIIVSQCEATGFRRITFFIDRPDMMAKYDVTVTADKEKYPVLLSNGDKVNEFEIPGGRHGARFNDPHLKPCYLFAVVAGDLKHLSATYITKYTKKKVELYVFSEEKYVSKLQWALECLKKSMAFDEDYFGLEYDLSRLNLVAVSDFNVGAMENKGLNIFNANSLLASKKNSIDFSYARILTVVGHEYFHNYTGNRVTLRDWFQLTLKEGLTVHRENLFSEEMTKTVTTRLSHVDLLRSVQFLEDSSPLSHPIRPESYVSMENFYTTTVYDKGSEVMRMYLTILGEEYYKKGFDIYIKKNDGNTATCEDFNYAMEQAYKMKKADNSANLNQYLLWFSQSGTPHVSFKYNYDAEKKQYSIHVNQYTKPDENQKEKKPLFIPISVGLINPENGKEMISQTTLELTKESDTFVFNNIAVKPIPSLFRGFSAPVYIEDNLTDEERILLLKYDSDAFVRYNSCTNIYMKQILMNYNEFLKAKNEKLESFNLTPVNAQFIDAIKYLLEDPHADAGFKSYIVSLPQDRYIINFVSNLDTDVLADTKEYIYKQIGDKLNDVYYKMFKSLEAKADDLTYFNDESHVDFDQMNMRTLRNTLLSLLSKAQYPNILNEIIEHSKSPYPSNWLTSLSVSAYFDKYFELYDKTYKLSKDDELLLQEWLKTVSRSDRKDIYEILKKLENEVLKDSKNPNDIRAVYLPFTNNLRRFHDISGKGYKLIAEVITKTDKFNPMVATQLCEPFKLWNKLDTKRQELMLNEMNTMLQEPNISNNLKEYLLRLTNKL
Broadly, the inhibition is the change of the read-out against control, counted positive when it falls. With `Cc1ccc(-c2nc3ncccc3o2)cc1NC(=S)NC(=O)c1ccco1`, the inhibition was 4.38% (inactive).
The figure for `Cc1cccc(-c2cc3nc4c(c(NCc5ccco5)n3n2)CCCC4)c1` is -3.49% (inactive); for `Cc1cc2c(c(SCC(N)=O)n1)C(=O)OC2` it is 0.63% (inactive).
The figure for `CC1C(=O)CC(c2ccccc2)N(C)C1c1ccccc1` (configuration not stated) is -1.3% (inactive); for `Cc1cc(C)c2c(-n3cccc3)c(C(=O)O)sc2n1` it is 12.2% (inactive); for `O=C(CSc1nnc(Cc2cc(=O)[nH]c(=O)[nH]2)n1-c1ccc(Cl)cc1)NCC1CCCO1` (configuration not stated) it is 0.41% (inactive).
`O=C1Nc2ccc(Cl)cc2C12Nc1ccccc1-c1nnc(SCc3ccccc3F)nc1O2` (configuration not stated): the inhibition is 19.9% (inactive).
Next, `CC1=CSC2=NC(=O)/C(=C\c3cccn3-c3ccccc3)C(=N)N12`: 5.41% (inactive).
Consider `COC(=O)c1ccc(NC(=O)C2CC2)o1`, for which the inhibition is -0.61% (inactive).
For `Cc1ccc(C)c(N(C)C(=O)c2cc3c(=O)[nH]c4ccc(C)cc4c3s2)c1`, the inhibition was -2.28% (inactive).
Next, `OC(c1cccs1)c1nccc2ccccc12` (configuration not stated): -3.89% (inactive); `Cc1cccc(S(=O)(=O)c2c(N)n(Cc3ccco3)c3nc4ccccc4nc23)c1`: 20.6% (inactive).
Next, `Cn1c(C(=O)NC2CCCCC2)cc2c(=O)n(C)c3ccccc3c21`: -0.49% (inactive).
Regarding `CC(C)(C)NC(=O)CN(Cc1ccc2c(c1)OCO2)C(=O)CCC(=O)Nc1nccs1`, the inhibition is 3.84% (inactive).
The figure for `Cc1ccc(N2CCN(C(=O)c3ccccc3NC(=O)c3ccccc3C(=O)O)CC2)cc1` is 6.79% (inactive).
Regarding `COc1ccc(-n2c(=S)[nH]c3cc(C(=O)NCc4ccco4)ccc3c2=O)cc1OC`, the inhibition is 7.75% (inactive) and 12.6% (inactive).
Next, `COc1ccc2ccccc2c1/C=N/O`: 6.62% (inactive); `CC(=O)NS(=O)(=O)c1ccc(NC(=O)c2ccc3c(c2)C(=O)N(CCC(C)C)C3=O)cc1`: 9.98% (inactive).
Turning to `Cn1cccc1/C=C1\SC(=S)N(NC(=O)c2ccccc2Cl)C1=O`, the inhibition was 17.9% (inactive).
Regarding `Clc1cccc(NC2=NCCC2)c1`, the inhibition was 0.77% (inactive).
In the case of `Cc1ccccc1N=CC1=C(O)c2ccccc2C1=O`, the inhibition is 4.59% (inactive).
Next, `CCCCc1nc(NCc2ccccc2)c(C#N)c2c1COC(C)(C)C2`: -3.84% (inactive).
On to `Cc1ccc2c(c1)-c1c(cnn1CC(=O)N1CCCN(Cc3ccccc3F)C1)CO2`, for which the inhibition is 26.4% (active).
In the case of `CCN1CCN(CC(=O)N/N=C/c2ccc(F)cc2F)CC1`, the inhibition was 15.6% (inactive).
On to `CC(=O)c1ccc(NC(=O)C(Cc2ccccc2)NC(=O)c2ccco2)cc1` (configuration not stated), for which the inhibition was 4.11% (inactive).
As for `CCOC(=O)c1c(NC(=O)C2CCCO2)sc(C)c1C` (configuration not stated), the inhibition was 2.42% (inactive).
Next, `Cc1ccc(NC(=O)CN2C(=O)S/C(=C\c3ccc(-c4cccc(C(=O)O)c4C)o3)C2=O)cc1`: 0.51% (inactive).
